Measured values published in PubChem BioAssay (NCATS).
Inconclusive results are not listed. Activity calls are given as the source filed them. Unless noted, calls come from the whole dose curve; as a rule, active = well fitted curve in the direction sought with a large enough effect; inconclusive = small, poorly fitted or top-dose-only effect, or another doubt; inactive = no such curve, though single readings can be large; an effect the other way counts as inactive or inconclusive.

Columns and labels:
[1] = High-throughput drug toxicity screening in the BPDCN cell line Cal-1 (AID 1224825; call rule not given here); settings: Cal-1 BPDCN cell viability, qHTS; at 45.8 µM (top of the series) unless noted
Procedure, shortened: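 500 Cal-1 cells/well, RPMI + glutamine + 10% FBS (phenol red-free); cpd added by pin tool; 48 h, 37C, 5% CO2; CTG 15 min RT, lumi read. Normalised: DMSO 100%, bortezomib 9.2 uM 0%.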

[2] = qHTS assay for measurement of the activity of small molecule inhibitors on Zika virus induced Caspase-3 activity in human iPSC derived neural progenitor cells (hNPCs) (AID 1224857); note: nearly all actives have a fitted effect of over 65% in size; note: potency is the fitted concentration of half-maximal effect
Procedure, shortened: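 Percent inhibition of virus-induced caspase-3/7 luminescence (Caspase-Glo), scaled between uninfected cells and Zika-infected cells. hNPCs received compound 1 hr before ZIKV at 2 FFU/cell, with 6 hours infection at 37 C.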

[3] = qHTS assay for measurement of the activity of small molecule inhibitors on Zika virus induced Caspase-3 activity in human astrocytoma cells (AID 1224859); note: potency is the fitted concentration of half-maximal effect
Procedure, shortened: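 Luminescent caspase-3/7 read-out (30 min reagent, room temperature) in human SNB-19 cells infected 6 h with ZIKV (2 FFU/cell) after 1 h compound pre-incubation; Data were normalised to uninfected and infected wells.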

[4] = qHTS Screen of the MIPE 4.0 Collection Against Ewings Sarcoma (RDES) (AID 1259252); note: nearly all actives have a fitted effect of over 35% in size; note: potency is the fitted concentration of half-maximal effect
Procedure, shortened: (§1)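 Cells plated in serum-containing RPMI (5% FBS) and treated with compound dilutions for 48 h. Readout luminescent viability; normalization relied on vehicle (no inhibition) and media-only columns (full inhibition).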

[5] = qHTS Screen of the MIPE 4.0 Collection Against Ewings Sarcoma (TC71) (AID 1259253); note: nearly all actives have a fitted effect of over 40% in size; note: potency is the fitted concentration of half-maximal effect
Procedure, shortened: as §1

[6] = qHTS Screen of the MIPE 4.0 Collection Against Ewings Sarcoma (EW8) (AID 1259255); note: nearly all actives have a fitted effect of over 35% in size; note: potency is the fitted concentration of half-maximal effect
Procedure, shortened: as §1

[7] = P-glycoprotein substrates identified in KB-3-1 adenocarcinoma cell line, qHTS therapeutic library screen (AID 1346986); note: nearly all actives have a fitted effect of over 60% in size
Procedure, shortened: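 Cells seeded 500/well in DMEM/10% FCS; compounds pinned in dose-response; 72 h incubation; CellTiter-Glo added, 5 min, luminescence. KB-8-5-11 run ±tariquidar to test reversal of P-gp resistance.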

[8] = P-glycoprotein substrates identified in KB-8-5-11 adenocarcinoma cell line, qHTS therapeutic library screen (AID 1346987); note: nearly all actives have a fitted effect of over 65% in size; note: potency is the fitted concentration of half-maximal effect
Procedure, shortened: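 Steps: plate 500 KB-8-5-11 cells/well in DMEM + 10% FCS (colchicine removed); pin compounds in dose-response; incubate 72 h, 37 degree C, 5% CO2; add CellTiter-Glo, 5 min; read luminescence.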

[9] = NS1 protein of Zika virus - qHTS assay to identify small molecule inhibitors in human HEK 293 cells (AID 1347053); note: nearly all actives have a fitted effect of over 55% in size; note: potency is the fitted concentration of half-maximal effect
Procedure, shortened: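 Inhibition of NS1 expression was scored in HEK 293 cells given compound 1 h ahead of MR766 virus (MOI = 0.5). Following 24 h at 37 C, two anti-NS1 antibodies generated a TR-FRET signal, scaled between uninfected and infected controls.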

[10] = qHTS of pediatric cancer cell lines to identify multiple opportunities for drug repurposing: Primary screen for TC32 cells (AID 1347089); note: nearly all actives have a fitted effect of over 60% in size; note: potency is the fitted concentration of half-maximal effect
Procedure, shortened: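 qHTS, TC32, 48 h drug treatment, CellTiter-Glo luminescence as a proxy for metabolically active cells; primary top concentration 46 µM (MIPE 11-pt, NPC 8-pt); confirmatory 11-pt.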

[11] = qHTS of pediatric cancer cell lines to identify multiple opportunities for drug repurposing: Primary screen for DAOY cells (AID 1347090); note: nearly all actives have a fitted effect of over 55% in size; note: potency is the fitted concentration of half-maximal effect
Procedure, shortened: (§2)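 Cell viability, CellTiter-Glo luminescence; 500-1,000 cells/well, 8- or 11-point titration, 48 h compound exposure at 37 degrees C, 5% CO2. Controls: DMSO neutral, bortezomib 2.3 µM final as positive.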

[12] = qHTS of pediatric cancer cell lines to identify multiple opportunities for drug repurposing: Primary screen for SJ-GBM2 cells (AID 1347091); note: potency is the fitted concentration of half-maximal effect
Procedure, shortened: as §2

[13] = qHTS of pediatric cancer cell lines to identify multiple opportunities for drug repurposing: Primary screen for A673 cells (AID 1347092); note: nearly all actives have a fitted effect of over 45% in size; note: potency is the fitted concentration of half-maximal effect
Procedure, shortened: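 Luminescence from CellTiter-Glo, taken after 15 min at room temperature, served as the proxy for metabolically active cells following 48 h treatment. Both potency and efficacy were taken from curves fitted to the titration data.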

[14] = qHTS of pediatric cancer cell lines to identify multiple opportunities for drug repurposing: Primary screen for SK-N-MC cells (AID 1347093); note: potency is the fitted concentration of half-maximal effect
Procedure, shortened: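 Metabolically active cells were quantified by ATP-dependent luminescence (CellTiter-Glo, 15 min at room temperature) following 48 h treatment. Cells had been plated at 500-1,000 per well and settled for 5 h beforehand.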

[15] = qHTS of pediatric cancer cell lines to identify multiple opportunities for drug repurposing: Primary screen for BT-37 cells (AID 1347094); note: potency is the fitted concentration of half-maximal effect
Procedure, shortened: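 ATP-based luminescence (CellTiter-Glo) quantifies viability after a 48-hour exposure. Compounds are dosed across 8 or 11 final concentrations; DMSO and 2.3 µM bortezomib serve as controls.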

[16] = qHTS Screen of the MIPE 4.0 Collection Against Ewings Sarcoma (TC32) (AID 1259256); note: potency is the fitted concentration of half-maximal effect; nearly all actives have a fitted effect of over 45% in size
Procedure, shortened: as §1

C[C@@]12C[C@@]3(O)O[C@@H](O1)[C@]1(COC(=O)c4ccccc4)[C@@H]3C[C@@]12O[C@@H]1O[C@H](CO)[C@@H](O)[C@H](O)[C@@H]1O
inactive: Potency [2] | Potency [3] | Potency [4] | Potency [5] | Potency [6] | Potency [7] | Potency [8] | Potency [9] | Potency [10] | Potency [11] | Potency [12] | Potency [13] | Potency [14] | Potency [15]
109%: viability (% of control) [1]

CCN(CC)CCNC(=O)c1c(C)[nH]c(C=C2C(=O)Nc3ccc(F)cc32)c1C
active: Potency [4] 9.59 µM | Potency [5] 13.6 µM | Potency [6] 4.29 µM | Potency [16] 10.8 µM | Potency [10] 12 µM | Potency [11] 42.9 µM | Potency [12] 34 µM | Potency [13] 5.4 µM | Potency [14] 1.08 µM | Potency [15] 17.7 µM
4.58% [at 92.2 µM]: viability (% of control) [1]
inactive: Potency [2] | Potency [3]

Cc1ccc(O)c(C(CCN(C(C)C)C(C)C)c2ccccc2)c1 (centres undefined)
103%: viability (% of control) [1]
inactive: Potency [2] | Potency [3] | Potency [4] | Potency [5] | Potency [6] | Potency [7] | Potency [8] | Potency [10] | Potency [11] | Potency [12] | Potency [13] | Potency [15]

CCOC(=O)C1=C(C)NC(=S)NC1c1cccc(O)c1 (centres undefined)
inactive: Potency [2] | Potency [3]
19.3%: viability (% of control) [1]
active: Potency [4] 0.264 µM | Potency [5] 0.105 µM | Potency [6] 0.0935 µM | Potency [8] 4.18 µM | Potency [9] 0.332 µM | Potency [10] 1.31 µM | Potency [11] 0.469 µM | Potency [12] 0.0372 µM | Potency [13] 0.0469 µM | Potency [14] 0.264 µM

COc1cc(O)c2c(c1)C1OC1C[C@H](O)[C@H](O)C(=O)C=CC[C@H](C)OC2=O (some centres undefined)
5.65%: viability (% of control) [1]
inactive: Potency [2] | Potency [3]
active: Potency [4] 16.6 µM | Potency [5] 11.8 µM | Potency [6] 7.43 µM | Potency [16] 7.43 µM | Potency [9] 11.8 µM | Potency [11] 7.43 µM | Potency [12] 8.33 µM | Potency [13] 5.9 µM | Potency [14] 2.35 µM

CN1CCc2c(c3ccccc3n2Cc2ccc(C(=O)NO)cc2)C1
active: Potency [4] 13.2 µM | Potency [5] 16.6 µM | Potency [6] 13.2 µM | Potency [16] 18.7 µM | Potency [11] 3.72 µM | Potency [13] 5.9 µM | Potency [14] 2.96 µM | Potency [15] 30.6 µM
inactive: Potency [2] | Potency [3]
4.77%: viability (% of control) [1]

CC(O)(C#Cc1ccc2c(c1)N(c1nc(N)ncc1Cl)CC2)c1nccs1 (centres undefined)
37.2%: viability (% of control) [1]
inactive: Potency [2] | Potency [3] | Potency [10]
active: Potency [4] 16.6 µM | Potency [5] 20.9 µM | Potency [6] 20.9 µM | Potency [16] 20.9 µM | Potency [11] 7.43 µM | Potency [12] 13.2 µM | Potency [14] 2.35 µM

CN(C)c1ccc2cc(C(=O)N[C@@H](CCCN=C(N)CCl)C(=O)NCc3ccccc3)ccc2c1
2.66%: viability (% of control) [1]
active: Potency [2] 20.9 µM | Potency [4] 0.833 µM | Potency [5] 11.8 µM | Potency [6] 9.35 µM | Potency [11] 7.43 µM | Potency [12] 20.9 µM | Potency [13] 0.469 µM | Potency [14] 3.32 µM
inactive: Potency [3] | Potency [8] | Potency [9] | Potency [10]

COc1cc(C[C@@H](CO)[C@H](CO)Cc2ccc(O)c(OC)c2)ccc1O
inactive: Potency [2] | Potency [3] | Potency [8] | Potency [9]
23.4%: viability (% of control) [1]
active: Potency [4] 0.209 µM | Potency [5] 0.372 µM | Potency [6] 0.743 µM | Potency [11] 0.469 µM | Potency [13] 0.187 µM | Potency [14] 0.209 µM | Potency [15] 3.85 µM

C#C[C@]1(O)CC[C@@H]2[C@@H]3CCC4=CC(=O)CC[C@@H]4[C@H]3CC[C@@]21CC
inactive: Potency [2] | Potency [3] | Potency [4] | Potency [5] | Potency [6] | Potency [8] | Potency [9] | Potency [10] | Potency [12] | Potency [13] | Potency [15]
114%: viability (% of control) [1]

O=C(Nc1cc2cc[nH]c2cn1)c1ccccc1
inactive: Potency [9]
8.25%: viability (% of control) [1]
active: Potency [2] 4.69 µM | Potency [3] 5.26 µM | Potency [4] 13.2 µM | Potency [5] 13.2 µM | Potency [6] 14.8 µM | Potency [16] 13.2 µM | Potency [12] 14.8 µM | Potency [13] 7.43 µM | Potency [14] 11.8 µM

c1ccc2c(Oc3nc(Nc4ccc(N5CCOCC5)cc4)c4ncn(C5CCCCC5)c4n3)cccc2c1
active: Potency [14] 11.8 µM
100%: viability (% of control) [1]
inactive: Potency [2] | Potency [3] | Potency [4] | Potency [5] | Potency [6] | Potency [8] | Potency [10] | Potency [11] | Potency [15]

COc1cc(C(C)C)c(Oc2cnc(NC(CO)CO)nc2N)cc1I
inactive: Potency [2] | Potency [3] | Potency [8] | Potency [9] | Potency [10] | Potency [15]
active: Potency [4] 0.935 µM | Potency [5] 1.05 µM | Potency [6] 7.43 µM | Potency [13] 0.372 µM | Potency [14] 1.05 µM
1.88%: viability (% of control) [1]
